The source of these data is PubChem BioAssay (NCI).

About 83,000 compounds went through this panel and 20% of them were active in at least one assay; those are over-represented in the sample as a whole.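 Growth was measured after 48 h exposure to one concentration of compound in 96-well plates. Values under 10 count as active.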 The source made the active and inactive calls.

For one assay, the system named is HCC-2998 colon. Put plainly: NCI-60 one-dose screen, 48 h (100 = growth as untreated, 0 = no growth, -100 = all killed). The note with it: 10 µM unless noted.
`O=c1oc2ccccc2cc1-c1csc(N=Nc2c(O)[nH]c3ccc(Cl)cc23)n1`: the growth was 104% (inactive).

Consider `COc1cc2nc(SCc3cc(OC)c(OC)c(OC)c3)n(-c3ccccc3OC)c(=O)c2cc1OC`, for which the growth was 94.6% (inactive).

Take `COc1ccc(-c2nc3sccn3c2/C=C/C(=O)c2cc(OC)c(OC)c(OC)c2)cc1OC`: the growth is 40.3% (inactive).

With `COC(=O)c1c2c(c(C)[n+]([O-])c1C)C(=O)C=C(NCc1ccc(F)c(Cl)c1)C2=O`, the growth is -59.3% (active).

In the case of `Cc1nc2cc(Nc3nc(Nc4ccc(F)cc4)nc(N4CCCC4)n3)ccc2n1Cc1ccccc1`, the growth is -59.2% (active).

For the compound `COc1cc2oc(-c3ccc(O)cc3)cc(=O)c2c(O)c1I`, the growth was 105% (inactive).

Take `COC(=O)c1c2c(c(C)[n+]([O-])c1C)C(=O)C=C(NCc1ccc(Cl)cc1)C2=O`: the growth was -34.6% (active).

`Cc1nc2cc(Nc3nc(Nc4ccc(F)cc4)nc(N4CCN(C)CC4)n3)ccc2n1Cc1ccccc1`: the growth is -14.8% (active).

As for `COc1ccc(OC)c2ncccc12`, the growth is 103% (inactive).

Regarding `COc1ccc(S(=O)(=O)ON=C2C=C(C)C(=O)C(C)=C2)cc1`, the growth is 112% (inactive).

For the compound `O=C1c2c(c3c4cc(Br)ccc4[nH]c3c3ccc4ccccc4c23)C(=O)N1O`, the growth was 95.1% (inactive).

Regarding `C=CC[P+](c1ccccc1)(c1ccccc1)c1ccccc1`, the growth is 51.7% (inactive).

As to `COC(=O)c1c2c(c(C)[n+]([O-])c1C)C(=O)C=C(NCc1cccc(Cl)c1)C2=O`, the growth was -38.3% (active).

Take `COc1ccc(-c2nc(Nc3ccc(F)cc3)nc(Nc3ccc4c(c3)nc(C)n4Cc3ccccc3)n2)cc1`: the growth was 45.5% (inactive).

Regarding `O=C(N/N=C(\CS(=O)(=O)c1ccccc1)c1cc2ccccc2oc1=O)c1ccccc1`, the growth was 106% (inactive).

`COc1ccc(C(=O)C2=CC(=O)C(=O)C2)cc1OC`: the growth is 108% (inactive).

As for `Cc1ccc(S(=O)(=O)N2C/C(=C\c3cc(F)cc(F)c3)C(=O)/C(=C/c3cc(F)cc(F)c3)C2)cc1`, the growth is -82.6% (active).

In the case of `Nc1nc(N)c(N=Nc2c(Br)cc(S(N)(=O)=O)cc2Br)c(N)n1`, the growth is 100% (inactive).

Turning to `Cc1ccc(-c2c3c(N)c4c(nc3nc3c2c(C)nn3-c2ccccc2)CCCC4)cc1`, the growth was 107% (inactive).

As to `COc1cc(-c2nc3ccccc3o2)cc(CN2CCN(c3ccccc3)CC2)c1O`, the growth was 85.5% (inactive).

Take `Cc1cccc2c(=O)c3c(sc12)c(NCCNCCO)nc1ccccc13`: the growth is -24.9% (active).

On to `Nc1nc2c(s1)CCc1c-2c(Br)n(Cc2ccccc2)c1Br`, for which the growth is 102% (inactive).

As to `COC(=O)c1c2c(c(C)[n+]([O-])c1C)C(=O)C=C(NCc1cccc(OC)c1)C2=O`, the growth is -64.7% (active).

For the compound `COc1ccc(-c2c(-c3cc4c(c(OC)c3OC)OCO4)noc2N)cc1`, the growth is 20.6% (inactive).

As to `O=C(N/N=C(\CS(=O)(=O)c1ccccc1)c1cc2cc(Br)ccc2oc1=O)c1ccccc1`, the growth is 103% (inactive).

As to `Cn1c(=O)c2c(-c3ccccc3F)n(-c3ccc4c(c3)OCO4)cc2n(C)c1=O`, the growth is 92.2% (inactive).

For `CN(C)C(=S)SCN1C(=O)c2ccc([N+](=O)[O-])cc2S1(=O)=O`, the growth was 102% (inactive).

As for `Cc1nn(-c2ccccc2)c2nc3nc4c(c(N)c3c(-c3ccc(Cl)cc3)c12)CCCC4`, the growth was 113% (inactive).

In the case of `COc1cc(CNCCN2C(=O)c3ccc4c5c(ccc(c35)C2=O)C(=O)N(CCNCc2cc(OC)c(OC)c(OC)c2)C4=O)cc(OC)c1OC`, the growth was -100% (active).

Take `O=C(O)c1ccccc1Oc1cc(-c2ccco2)nc(OCCBr)n1`: the growth was 107% (inactive).

On to `COc1cccc(-c2ccc3c(c2)C2CCN(Cc4ccccc4)C3C2)c1` (stereo not drawn), for which the growth was 83.5% (inactive).

Take `COc1ccc(OC2=CC(=O)c3ccc(C)nc3C2=O)cc1`: the growth is 102% (inactive).

In the case of `CC(=O)OC[C@]1(C)C=C2C(=O)[C@](C)(O)C3(CC3)C(C)=C2[C@H]1OC(C)=O`, the growth is 81.8% (inactive).

The next assay deals with KM12 colon. The description is as above. The note with it: 10 µM unless noted.
Take `O=c1oc2ccccc2cc1-c1csc(N=Nc2c(O)[nH]c3ccc(Cl)cc23)n1`: the growth is 108% (inactive).

With `COc1cc2nc(SCc3cc(OC)c(OC)c(OC)c3)n(-c3ccccc3OC)c(=O)c2cc1OC`, the growth is 54.1% (inactive).

In the case of `COc1ccc(-c2nc3sccn3c2/C=C/C(=O)c2cc(OC)c(OC)c(OC)c2)cc1OC`, the growth is -15.2% (active).

In the case of `COC(=O)c1c2c(c(C)[n+]([O-])c1C)C(=O)C=C(NCc1ccc(F)c(Cl)c1)C2=O`, the growth was -16.5% (active).

Turning to `O=C(N/N=C/c1ccc(F)cc1)c1[nH]c2ccc(I)cc2c1-c1ccccc1`, the growth was 5.42% (active).

Consider `Cc1nc2cc(Nc3nc(Nc4ccc(F)cc4)nc(N4CCCC4)n3)ccc2n1Cc1ccccc1`, for which the growth was -73.4% (active).

`COc1cc2oc(-c3ccc(O)cc3)cc(=O)c2c(O)c1I`: the growth was 96.5% (inactive).

As for `COC(=O)c1c2c(c(C)[n+]([O-])c1C)C(=O)C=C(NCc1ccc(Cl)cc1)C2=O`, the growth was -4.32% (active).

For the compound `Cc1nc2cc(Nc3nc(Nc4ccc(F)cc4)nc(N4CCN(C)CC4)n3)ccc2n1Cc1ccccc1`, the growth was 17% (inactive).

For the compound `COc1ccc(OC)c2ncccc12`, the growth was 99.6% (inactive).

For `COc1ccc(S(=O)(=O)ON=C2C=C(C)C(=O)C(C)=C2)cc1`, the growth was 97.6% (inactive).

Consider `O=C(COc1cccc(/C=C2\COc3ccccc3C2=O)c1)c1ccccc1`, for which the growth was 31.6% (inactive).

Take `Oc1cccc(Nc2nc(-c3ccccn3)cs2)c1`: the growth was 103% (inactive).

Turning to `O=C1c2c(c3c4cc(Br)ccc4[nH]c3c3ccc4ccccc4c23)C(=O)N1O`, the growth was 87.5% (inactive).

On to `C=CC[P+](c1ccccc1)(c1ccccc1)c1ccccc1`, for which the growth is 31.3% (inactive).

Take `COc1ccc(-c2nc(Nc3ccc(F)cc3)nc(Nc3ccc4c(c3)nc(C)n4Cc3ccccc3)n2)cc1`: the growth was 26% (inactive).

Take `O=C(N/N=C(\CS(=O)(=O)c1ccccc1)c1cc2ccccc2oc1=O)c1ccccc1`: the growth is 108% (inactive).

Take `COc1ccc(C(=O)C2=CC(=O)C(=O)C2)cc1OC`: the growth is 106% (inactive).

Take `COc1ccc(C(=O)COc2cccc(/C=C3\CSc4ccc(C)cc4C3=O)c2)cc1`: the growth was 79.6% (inactive).

For `Cc1ccc(S(=O)(=O)N2C/C(=C\c3cc(F)cc(F)c3)C(=O)/C(=C/c3cc(F)cc(F)c3)C2)cc1`, the growth is -30.6% (active).

Turning to `Nc1nc(N)c(N=Nc2c(Br)cc(S(N)(=O)=O)cc2Br)c(N)n1`, the growth is 61.3% (inactive).

For the compound `Cc1ccc(-c2c3c(N)c4c(nc3nc3c2c(C)nn3-c2ccccc2)CCCC4)cc1`, the growth is 105% (inactive).

As for `COc1cc(-c2nc3ccccc3o2)cc(CN2CCN(c3ccccc3)CC2)c1O`, the growth was 49.8% (inactive).

Regarding `Cc1cccc2c(=O)c3c(sc12)c(NCCNCCO)nc1ccccc13`, the growth is 5.93% (active).

As for `Nc1nc2c(s1)CCc1c-2c(Br)n(Cc2ccccc2)c1Br`, the growth is 108% (inactive).

For the compound `COc1ccc(-c2csc3c2-n2cccc2C3=O)cc1O`, the growth is -2.75% (active).

Consider `COc1ccc(-c2c(-c3cc4c(c(OC)c3OC)OCO4)noc2N)cc1`, for which the growth is 18.9% (inactive).

In the case of `O=C(N/N=C(\CS(=O)(=O)c1ccccc1)c1cc2cc(Br)ccc2oc1=O)c1ccccc1`, the growth is 105% (inactive).

Take `Cn1c(=O)c2c(-c3ccccc3F)n(-c3ccc4c(c3)OCO4)cc2n(C)c1=O`: the growth was 102% (inactive).

Consider `CN(C)C(=S)SCN1C(=O)c2ccc([N+](=O)[O-])cc2S1(=O)=O`, for which the growth was 96.1% (inactive).

With `Cc1nn(-c2ccccc2)c2nc3nc4c(c(N)c3c(-c3ccc(Cl)cc3)c12)CCCC4`, the growth is 105% (inactive).

Consider `COc1cc(-c2ccc3cc(OC)c(OC)c(OC)c3c2)cc(OC)c1OC`, for which the growth was 37.5% (inactive).

As for `COc1cccc(-c2ccc3c(c2)C2CCN(Cc4ccccc4)C3C2)c1` (stereo not drawn), the growth is 56.7% (inactive).

With `COc1ccc(OC2=CC(=O)c3ccc(C)nc3C2=O)cc1`, the growth was 81.3% (inactive).

`CC(=O)OC[C@]1(C)C=C2C(=O)[C@](C)(O)C3(CC3)C(C)=C2[C@H]1OC(C)=O`: the growth is 78.4% (inactive).
